target: TSEN34; assay: pooled miR-30 sensor sort-seq; sequence = guide strand; details: shRNA
Note: reference of the scale not given here.

Sequence	sensor-assay potency score (higher = more potent)
TAGACTGGACACGCCAGTCCAG	-1.11
TACTGTAGCGCAGCTCGTGGGC	-0.594
TTCTGCTTCTTAGCAGCCTGGC	-0.77
TAGACCAGGAAGTCACCTCCGA	0.0618
TCTTTAGACTGGACACGCCAGT	-1.04
ATCACTGGTCTCATCCTCTTTG	-0.941
TCGGGCATCAGCAGCAGCGGGA	-1.31
TCTCTGTAGATACTGTAGCGCA	-0.97
TTTCTGCTTCTTAGCAGCCTGG	-1.47

target: TSPAN3; assay: as above; details: shRNA

Sequence	sensor-assay potency score (higher = more potent)
TTTCTTTGAACCAATCTGTATT	-1.05
TAGGTCTTATACACTTTCTGAA	-0.69
AACCACTACAACAACTTCTGTG	0.151
TAAGCAGGATCTCTACTCCTTC	-0.519
TACACTTTCTGAATGCTGCGAT	1.02
TTGCTCTGTAAACATATCCCAA	-1.02
TTTCTTGTAGCTTCTTCACTAC	-0.264
AATTCCACAACAATGCAGCTGT	0.00279
TTATACACTTTCTGAATGCTGC	-0.18
TTGCTGGCAGTCTCTCTGCAGC	-1.25
TTCTGTGACAAAAACCAAGAGC	-0.255

target: TSPAN8; assay: as above; details: shRNA

Sequence	sensor-assay potency score (higher = more potent)
TTGAGAGTCATTGCTTACTCGT	-0.804
TATGTCTAGAAGATATCTGTGG	-0.374
AACAACAGAAGCATGCAGCGAC	-0.179
TATAGCACCGCAGCATCCCAGG	-1.12
TTTGAAAACAGCTCCTAGGATA	-0.99
TAGGATACCTGTCGCCACCTGC	-0.685
TATGAAAAACAACAGAAGCATG	-1.79
TTGCTTGAGAGTCATTGCTTAC	-1.33
TTGTTTTCCATTATAGCTTTGG	-0.474
TTAGATTTGAAAACAGCTCCTA	0.475
TAGATTTGAAAACAGCTCCTAG	-0.482

target: TSPY2; assay: as above; details: shRNA

Sequence	sensor-assay potency score (higher = more potent)
TCCTGCACAGCCTCCATCCTGA	-1.01
TCTTGCAGAGATGAACACGATG	-0.976
ATGAACACGATGCTTCTCTTCT	-0.856

target: TSPYL2; assay: as above; details: shRNA

Sequence	sensor-assay potency score (higher = more potent)
TTGATCAAAATTGAAATTCTGG	0.568
TTGTGGTCAGGATTCTCGCTGT	-0.451
ATTGTCTTCAGGATTCTCGTTG	-0.109
TTGACAATCACCATGTTTGTGA	0.272
TCATTGTCACTGTCGCTGCTGT	-0.335
TTCATTGTCACTGTCGCTGCTG	0.841

From the OligoGym collection
